This is part of a sample that, as a whole, favours compounds with a hit. Of some 83,000 tested, about 20% had one in any assay.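 Results are percent growth after 48 hours of single-concentration exposure. 100 means growth as in untreated cells, lower positive values show inhibition; negative values down to -100 show cell death.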 Activity calls are given as the source filed them. Rule for the calls: active = growth percent below 10; inactive = the rest.
The compounds below were run on HL-60(TB) leukemia (assay: NCI-60 one-dose screen, 48 h (100 = growth as untreated, 0 = no growth, -100 = all killed)). Conditions: 10 µM unless noted.

SMILES | growth
COC(=O)[C@@H](NC(=O)NC(=O)NC(=O)CI)C(C)C | 77.9% (inactive)
CC(=O)CC1CCCC1c1ccc2ccccc2c1 (stereo not given) | 101% (inactive)
C[C@H]1C[C@@H](n2cnc3c(N)nccc32)[C@H](O)[C@@H]1O | 80.5% (inactive)
COc1ccc(-c2c(N)n[nH]c2-c2ccccc2O)cc1OC | 110% (inactive)
CC(=O)Cc1cccnc1 | 82.4% (inactive)
CC(=O)c1c(Nc2ccc(F)c(F)c2F)[nH]c2c(F)cc(F)cc2c1=O | -48% (active)
C=C1C(=O)O[C@H]2[C@H]1CCC(/C=N/c1ncc(Br)cc1N)=C\CC[C@@]1(C)O[C@@H]21 | -21.4% (active)
O=C(Nc1cccc(-n2ccc3c(NC(=O)c4ccccc4)ncnc32)c1)Nc1ccc(Cl)c(C(F)(F)F)c1 | -1.92% (active)
COc1cc(/C=C2\CN(C)C/C(=C\c3cc(CN4CCOCC4)c(O)c(OC)c3)C2=O)cc(CN2CCOCC2)c1O | 32.6% (inactive)
Nc1ncnc2c1C(c1ccc([N+](=O)[O-])cc1)c1sc3c(F)cccc3c1O2 (stereo not given) | 97.2% (inactive)
CNc1nc2c(s1)C(c1cc(F)ccc1F)CC(=O)N2 (stereo not given) | 46.7% (inactive)
COc1ccc(OC)c(-c2cn3nc(-c4c[nH]c5ccc(Br)cc45)sc3n2)c1 | 86.3% (inactive)
CCN(CC)CCCC(C)Nc1ccnc2cc(Cl)c(SCc3ccccc3)cc12 (stereo not given) | -64.8% (active)
COc1cccc2c(=O)c3c(sc12)c(NCCCNCCO)nc1ccccc13 | 59.8% (inactive)
CC1(C)OB(O)c2cc(-c3nc4ccc5[nH]ncc5c4c4c3CCCC4)ccc21 | 90.7% (inactive)
O=S(=O)(Nc1ccc(Br)c(Cl)c1)c1ccc(-c2cnc(C3CC3)o2)cc1 | -4.27% (active)
Cc1cccc(NC(=O)Nc2ccc(-c3ccc4c(c3)NC(=O)/C4=C\c3ccc[nH]3)cc2)c1 | 75.1% (inactive)
CC1=CC(c2ccco2)=C2C(N)=NNC2N1 (stereo not given) | 106% (inactive)
C1=CC2(C=C1)OC21CCC2(C=CC3(C2)OC3C2CCCCC2)CC1 (stereo not given) | 105% (inactive)
O=C1/C(=C/c2ccc(OCc3ccccc3)cc2)Oc2cc(OCCN3CCCCC3)ccc21 | 80.9% (inactive)

SMILES | growth
O=C1C=C[C@H](O)[C@@]2(CO)O[C@@H]12 | -24.4% (active)
c1ccc(-c2ccc3c(c2)C2(CCNCC2)CN3)cc1 | 93.7% (inactive)
Cc1ccc(Nc2nc(N)nc(N)c2N=O)cc1Cl | 67.9% (inactive)
Cn1cnc([N+](=O)[O-])c1S(=O)(=O)Oc1ccccc1 | 54.3% (inactive)
Cn1c(=O)[nH]c2ccccc2c1=O | 111% (inactive)
COc1cc(-c2ccc(-c3ccc(C(=N)N)cc3)s2)cc(OC)c1OC | 3.15% (active)
CCOP(=O)(O)OP(=O)(O)OCC | 94.1% (inactive)
COc1ccc(/C=N/NC(=O)c2ccc(-n3cc(-c4ccccc4)nn3)cc2)cc1OC | 94.2% (inactive)
OCc1cn(-c2ccc(Cl)cc2)nc1-c1ccc(O)cc1 | 51.7% (inactive)
C/C(=N\Nc1ccc2ccccc2n1)c1ccccn1 | -39% (active)
O=[N+]([O-])c1cccc(C2c3ccccc3Oc3ccccc32)c1 | 99% (inactive)
O=C(N/N=C/c1c(Cl)cccc1Cl)c1ccccc1Nc1ccnc(C(F)(F)F)c1 | 96.5% (inactive)
CCC(c1ccccc1)c1noc(CCN(CC)CC)n1 (stereo not given) | 77.3% (inactive)
CCCCCCCCCCCCCCCCCC1=NCCCN1CCO | 106% (inactive)
N#Cc1nc2c(S(=O)(=O)c3ccccc3)c(N)n(Cc3cccnc3)c2nc1C#N | 53% (inactive)
CCCCCCN(C)Cc1ccc(OCCOc2ccc(CN(C)CCCCCC)cc2)cc1 | -43.4% (active)
NC(=O)c1c(NC(=O)c2ccccn2)sc2c1CCC(=O)C2 | -0.0087% (active)
Cc1cc(=O)oc2cc(O)cc(O)c12 | 109% (inactive)
Cc1cccc(NC(=O)c2sc3nc4c(cc3c2N)CN(Cc2ccccc2)CC4)c1C | 7.62% (active)
Clc1ccc2nn3c4ccccc4c(OCCN4CCOCC4)nc3c2c1 | 81.9% (inactive)

From PubChem BioAssay (NCI)
